Sampled rows, rich in hits. Any-hit rate of the full collection: about 4.7%.
TRHR agonist: TRH receptor (human) agonism. P34981. TRHR cells, calcium flux fluo-8, FDSS agonist mode. activation, % at 2 µM. hit rate 0.18% among 360,000. AID 493084
Target sequence (P34981 whole entry, looked up): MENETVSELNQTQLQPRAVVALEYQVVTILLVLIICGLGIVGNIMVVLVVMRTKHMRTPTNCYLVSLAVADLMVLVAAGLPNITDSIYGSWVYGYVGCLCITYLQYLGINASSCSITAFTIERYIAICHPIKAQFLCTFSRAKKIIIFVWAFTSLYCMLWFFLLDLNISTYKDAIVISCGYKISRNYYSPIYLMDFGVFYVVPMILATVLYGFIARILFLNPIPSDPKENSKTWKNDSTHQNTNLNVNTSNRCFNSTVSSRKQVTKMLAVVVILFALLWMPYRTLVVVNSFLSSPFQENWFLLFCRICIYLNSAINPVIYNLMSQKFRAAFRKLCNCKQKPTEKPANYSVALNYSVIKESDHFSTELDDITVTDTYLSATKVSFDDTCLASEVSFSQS
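Agonist-mode FDSS calcium read (Ex 480/Em 530, 1 s cycles) in 1536-well TRHR cells with fluo-8 dye, after 10-cycle baseline and 23 nL compound addition; TRH at EC20 (10 nM final) added afterwards for the enhancer phase.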
D1 antagonist: human D1 dopamine receptor antagonism; AID 504652; activity change, negative = inhibition, % at 10 µM; hit rate 3.2% among 360,000; P21728; HEK293 TREx D1 cells, calcium flux, dopamine EC80; stronger effect = lower value; in the data active = activity change below about -30%
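Using tetracycline-induced force-coupled D1 Hek293 cells and a calcium dye, signals were followed for 180 s after compound, then for 180 s after EC80 dopamine, to detect inhibitors.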
D1 PAM: human D1 dopamine receptor positive modulation; P21728; HEK293 TREx D1 cells, calcium flux, dopamine EC20 potentiation; hit rate 0.036% among 360,000; potentiation, % at 10 µM; in the data active = potentiation above about 30%
D1 ag: activates the human D1 dopamine receptor; P21728; HEK293 T-REx D1 cells, calcium flux, agonist mode; activation, % at 2 µM; hit rate 1% among 360,000; AID 504660
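Agonism was scored from calcium flux recorded over 180 s (1 read/s) after pintool compound addition, following a 10-cycle baseline. Cells were inducible force-coupled HEK293 TREx D1, plated overnight at 30 C and loaded with no-wash calcium dye.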
TRHR enhancer: TRH receptor (human) allosteric enhancement. TRHR cells, fluo-8 calcium fluorescence, EC20 TRH enhancement. enhancement, % at 2 µM. hit rate 0.66% among 360,000; in the data active = enhancement above about 30%
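Enhancer read-out: after compound pinning and an initial kinetic agonist-mode read, an EC20 of TRH (10 nM final) was injected and fluo-8 calcium signal (Ex 480/Em 530) followed at 1 s/cycle for 100 cycles in TRHR-expressing cells.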
Hits are given with their value; n = inactive; x = no result given; ! = not active in a repeat. Rule as the data show it, unless noted: active = activation above about 30%; inactive = the rest.

SMILES | TRHR agonist | D1 antagonist | D1 PAM | D1 ag | TRHR enhancer
COC(=O)c1ccc(NC2CC(=O)N(c3ccccc3C)C2=O)cc1 (stereo unspecified) | n | -33 | n | n | n
O=C(Nc1ccccc1F)c1nc(S(=O)(=O)Cc2ccccc2F)ncc1Cl | n | -45 | n | n | n
Cc1cc2c(s1)c1cnn(Cc3cc(F)cc(F)c3)c(=O)c1n2C | n | n | n | n | n
O=C(COC(=O)CN1C(=O)c2ccccc2C1=O)Nc1ncc(Cl)cc1Cl | n | n | n | n | n
Cc1ccc(-c2csc(Nc3ccc(C(=O)O)cc3)[n+]2Cc2ccccc2)cc1 | n | n | n | n | 33
O=C(Nc1ccc(N2CCOCC2)cc1)C1(c2ccc(Cl)cc2)CCC1 | n | n | n | 43.2 | n
O=C(CSc1nnc2ccc(-c3cccnc3)nn12)Nc1cccc(F)c1 | n | n | n | n | n
COc1ccc(C(C)=O)cc1CSc1nc(NCc2ccccc2)c2ccccc2n1 | n | n | n | n | n
O=C(O)c1ccc(CNCc2c(Cl)cccc2Cl)cc1 | n | -51 | n | n | n
OCCN(CCO)CC(O)COc1ccc(C23CC4CC(CC(C4)C2)C3)cc1 (stereo unspecified) | n | n | n | 31 | n
CN1CCCCC1CCN1c2ccccc2Sc2ccc(S(C)=O)cc21 (stereo unspecified) | n | -84 | n | n | n
Cc1cc2c(cc1S(=O)(=O)N1CCC(C(N)=O)CC1)OCC(=O)N2 | n | n | n | n | n
COC(=O)c1ccc(NC(=S)NCCc2ccccc2C)cc1 | n | -36 | n | n | n
COc1ccc(CC2(C)OC(c3ccccc3)=NN2C(C)=O)cc1 (stereo unspecified) | n | -42 | n | n | n
Cc1ccc(-n2cccc2/C=C2/C(=N)N3C(=NC2=O)SN=C3S(C)(=O)=O)cc1Cl | n | n | n | n | n
COc1ccc(OC)c(Nc2c3ccccc3nc3ccccc23)c1 | n | -54 | n | n | n
O=C1c2ccccc2C(Nc2ccccc2F)N1c1cccnc1 (stereo unspecified) | n | -35 | x | n | n
O=C(O)c1c(C(=O)N2N=C3/C(=C/c4ccccc4)CCCC3C2c2ccccc2)cccc1[N+](=O)[O-] (stereo unspecified) | n | n | n | n | n
CCCCCCSc1ccc([C@H]2N[C@@](C)(C(=O)OC)[C@H]3C(=O)N(CC)C(=O)[C@@H]23)cc1 | n | n | n | n | n
Cc1c(NC(=O)CSc2nnnn2-c2ccc(O)cc2)c(=O)n(-c2ccccc2)n1C | n | -47 | n | n | n
O=C(NCc1cccnc1)Nc1ccc(Cl)cc1Cl | n | n | n | n | n
CCN(CC)C(=O)c1ccc(Cn2cc([N+](=O)[O-])cn2)o1 | n | -36.8 | n | n | n
O=C(NNC(=O)c1cccs1)c1cccnc1 | n | -53.7 | n | n | n
COc1ccc(CCNC(=O)c2cc(-c3ccc(C)cc3O)n[nH]2)cc1OC | n | n | n | n | n
CCc1ccc(Sc2cc(C(=O)NCc3cccc(OC)c3)c3ccccc3n2)cc1 | n | -32 | n | n | n
SMILES | TRHR agonist | D1 antagonist | D1 PAM | D1 ag | TRHR enhancer
CSc1ccc(CNC(=O)Cn2nc(N3CCN(c4ccccc4)CC3)ccc2=O)cc1 | n | n | n | n | n
O=C(CSc1nc(-c2cccc(Cl)c2)nc2cc(=O)[nH]n12)Nc1ccccc1 | n | n | n | n | n
Cc1ccccc1NC(=O)c1nc(-c2ccncc2)no1 | n | n | n | n | n
CC1CC(C)CN(c2oc(-c3ccco3)nc2C#N)C1 (stereo unspecified) | n | -46.1 | n | n | n
Cc1ccc(S(=O)(=O)c2cc3c(=O)n4cccc(C)c4nc3n(Cc3ccco3)c2=N)cc1C | n | n | n | n | n
CCOC(=O)c1cc(C)n(CC2CCC(C(=O)Nc3ccc(OC)cc3)CC2)c1C (stereo unspecified) | n | n | n | n | n
O=C(/C=C/c1ccccc1)N1c2ccccc2Sc2ccc(C(F)(F)F)cc21 | n | n | n | n | n
Cc1ccc2c(c1)N(C(=O)CCC(=O)NCCN1CCOCC1)CC(C)O2 (stereo unspecified) | n | -36.3 | n | n | n
Cc1cc(C)cc(N2C(=O)CS(=O)(=O)C23C(=O)N(Cc2ccc(F)cc2)c2ccc(C)cc23)c1 (stereo unspecified) | n | n | n | n | n
COC1CCCN(C(=O)c2ccc(OC3CCN(S(=O)(=O)N(C)C)CC3)cc2)C1 (stereo unspecified) | n | n | n | n | n
COc1ccc(-n2nc(C(=O)N3CCN(c4cccc(C)c4C)CC3)c3c4ccccc4n(C)c3c2=O)cc1 | n | n | n | n | n
CCCN(Cc1cccs1)C(=O)Nc1cc(OC)ccc1OC | n | n | n | n | n
CSc1nnc(N2C(=O)C(O)=C(C(=O)c3ccco3)C2c2cccc(Cl)c2)s1 (stereo unspecified) | n | n | n | n | n
Cc1nc2sc(C(=O)c3ccccc3)c(N)c2c(C)c1C | n | n | n | n | n
O=Cc1c(C(=O)O)n(CC(=O)O)c2ccccc12 | n | n | n | n | n
O=S(=O)(Nc1ccccc1O)c1cccc2cccnc12 | n | -35 | n | n | n
OC(COc1cccc2ccccc12)CN1CCCC1 (stereo unspecified) | n | n | n | n | n
COc1ccc(-c2nn3c(-c4ccccc4)nnc3s2)cc1 | n | -31 | n | n | n
CC1CCCC(NC(=O)CN2CCN(S(=O)(=O)c3cccs3)CC2)C1C (stereo unspecified) | n | -42 | n | n | n
COc1cccc(-c2csc(N3CCN(C(=S)Nc4ccccc4C)CC3)n2)c1 | n | -32.8 | n | n | n
Cc1cc(Cl)c(S(=O)(=O)N/N=C/c2ccc3c(c2)OCO3)c(Cl)c1 | n | n | n | n | n
COc1ccc(NC(=O)CN2CCC(C(N)=O)(N3CCCCC3)CC2)c(OC)c1 | n | -37 | n | n | n
Nc1ncnc2sc3c(c12)CCNC3 | n | n | n | n | n
CC(=O)Nc1ccc2sc(C)nc2c1 | n | n | n | n | 37
COc1cc2nc(Nc3ccc(C)c(C)c3)nc(N)c2cc1OC | n | -35! | n | n | n
SMILES | TRHR agonist | D1 antagonist | D1 PAM | D1 ag | TRHR enhancer
CCc1ccccc1-n1nnc(-c2nsc(NC(=O)c3ccc(C)c(C)c3)n2)c1C | 34 | n | n | n | n
COc1ccccc1NC(=O)c1ccc(S(=O)(=O)N2CCCC2)cc1 | n | n | n | n | n
COc1cc2c3nnc(-c4ccc(F)cc4)c-3cn(Cc3ccc(F)cc3)c2cc1OC | n | -37 | n | n | n
COc1ccc(Cl)cc1NC(=O)CCS(=O)(=O)c1nc(-c2cccs2)cc(C(F)(F)F)n1 | n | -35 | n | n | n
Cc1c(/C=N/n2cnnc2)c2ccccc2n1CCOc1ccc(Cl)cc1 | n | n | n | n | n
CC(Sc1nc(=O)cc(N)n1CCc1ccccc1)C(=O)Nc1ccccc1C#N (stereo unspecified) | n | n | n | n | n
CC(C)NC(=O)C(=O)NCCC1CCCCN1S(=O)(=O)c1cccs1 (stereo unspecified) | n | -31.5 | n | n | n
Cc1nc2ccc(S(=O)(=O)CCC(=O)Nc3ccc(Cl)cc3)cc2s1 | n | n | n | n | n

Source: PubChem BioAssay
